Experimental data from PubChem BioAssay AID1789 (The Scripps Research Institute Molecular Screening Center, 2009).
In all, about 290,000 compounds went through this assay and about 2,700 (0.93%) were called active. The full list was thinned out, with actives kept by preference. Values without a mark were called inactive.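 The calls were made as follows: active = inhibition above the screen-wide mean plus 3 SD, computed separately per campaign (cut at about 16% in these data); inactive = the rest.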

tested on: Heat shock protein HSP 90 (rabbit reticulocyte lysate; luciferase refolding); experiment: HSP90 inhibitors, primary screen, cell lysate, luminescence (AID 1789); conditions: 3 h, at 5.6 µM, active compounds read high;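 also: 0% = DMSO wells and 100% = 60 µM geldanamycin wells; inhibitors lower the luminescence because luciferase stays unfolded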

Row | Compound | inhibition
1 | CCCCCc1ccc(-c2cn(Cc3ccc4ccccc4c3)nn2)cc1 | -4.93%
2 | CCn1cc(/C=C(\NC(=O)c2ccc(C)cc2)C(=O)NCCN2CCOCC2)c2ccccc21 | 3.27%
3 | N/C(=N\OC(=O)c1ccc([N+](=O)[O-])cc1)c1ccccn1 | 2.51%
4 | S=c1[nH]nc(/C=C/c2ccccc2)o1 | -3.77%
5 | Nc1ccc(-c2nnc(-c3ccccc3)o2)cc1 | 20.3% (active)
6 | O=C(CCN1C(=O)C2C3CCC(C3)C2C1=O)Nc1ccc(Cl)cc1Cl (stereo not given) | -1.86%
7 | C/C(=N/NC(=O)c1ccc(Br)o1)c1ccc(C)o1 | 1.47%
8 | COc1ccc(/C=C/c2noc(-c3ccccc3OC(C)=O)n2)cc1 | 24.5% (active)
9 | CCOc1ccccc1C(=O)NCCCn1ccnc1 | 2.74%
10 | Cc1cc(N=Nc2ccc3ccccc3c2)ccc1O | -3.33%
11 | O=C(/C=C/c1cccc([N+](=O)[O-])c1)N1CCN(Cc2ccccc2)CC1 | -2.98%
12 | CC(=O)N1CCC(C(=O)OCc2ccc(Cl)cc2)(c2ccccc2)CC1 | -1.35%
13 | COc1cc(NS(=O)(=O)c2ccc3ccccc3c2)c2ncccc2c1 | 17.1% (active)
14 | O=Cc1c(Nc2ccccc2Cl)nc2ccccn2c1=O | 0.05%
15 | CC(C)CNC(=O)CC(c1ccccc1)c1c(O)ccc2ccccc12 (stereo not given) | -0.94%
16 | Cc1cnc(NC(=O)c2ccc(Cl)nc2)s1 | -0.28%
17 | CC(C)(C)NCc1cc(Br)ccc1OC1CCCC1 | -2.93%
18 | O=C(NCCCc1ccccc1)c1cc(COc2c(F)cccc2F)on1 | -1.08%
19 | Cc1cc(C)nc(/N=C2\NC(=O)CC(C(=O)O)N2c2ccc(Cl)cc2Cl)n1 (stereo not given) | 3.62%
20 | CCN(CC)CCN1C(=O)C(=O)/C(=C(/O)c2cnn(-c3ccccc3)c2C)C1c1cccs1 (stereo not given) | 33.3% (active)

Row | Compound | inhibition
21 | CCN(C(=O)c1cc([N+](=O)[O-])ccc1NCc1cccnc1)c1ccccc1 | -2.39%
22 | CCN(CC)Cc1nc2sc(C)c(C)c2c(=O)[nH]1 | 2.4%
23 | Cc1cccc(NC(=O)Nc2ccc(OCc3ccccc3)cc2)n1 | -4.5%
24 | O=C(Nc1nc2ccccc2s1)c1ccc2c(c1)OCO2 | 21.8% (active)
25 | C/C(=N\Nc1nncc2ccccc12)c1ccc(Cl)c([N+](=O)[O-])c1 | 3.18%
26 | Cc1ccc(SCC(=O)NNC(=O)c2ccc(S(C)(=O)=O)cc2)cc1 | 2.29%
27 | Cc1csc(NC(=O)CSc2nc(=O)cc(N)n2-c2ccc(F)cc2)n1 | -4.86%
28 | COc1cc(OC)cc(C(=O)NCCSCc2ccc(Cl)cc2)c1 | 2.62%
29 | COc1ccc(C(=O)/C=C/Nc2ccccn2)cc1 | 65.4% (active)
30 | S=c1[nH]c(-c2cccs2)cn1-c1ccccc1 | 8.66%
31 | O=C(Cn1nc(C(=O)O)c2ccccc2c1=O)Nc1ccc(F)cc1 | 0.16%
32 | O=[N+]([O-])c1ccc(F)cc1Oc1nc(-c2cccnc2)nc2ccccc12 | 2.73%
33 | NC(=O)Cc1ccc2c(c1)[nH]c1ccccc12 | 5.37%
34 | O=c1oc2ccccc2cc1-c1csc(Nc2ccc(O)cc2)n1 | -2.38%
35 | Nc1ccc(-c2sc(N)nc2-c2ccccc2)cc1 | -4.32%
36 | Cc1nc2ccc(C(=O)N/N=C/c3ccc(O)cc3)cc2[nH]1 | 1.87%
37 | CC(C)CNC(=O)CC(NCC(C)C)C(=O)O (stereo not given) | 21.9% (active)
38 | O=C(CCc1c[nH]c2ccccc12)NCCOc1ccccc1 | -0.52%
39 | CCc1ccc(Nc2ncc3c(n2)CC(c2ccco2)CC3=O)cc1 (stereo not given) | 22% (active)
40 | COc1ccc(-c2nc(-c3ccccc3)no2)c(OC)c1 | 44.3% (active)

Row | Compound | inhibition
41 | O=C(CCc1nc2ccccc2c(=O)[nH]1)OCC(=O)c1cccc(Cl)c1 | -0.45%
42 | O=c1c2ccccc2ncn1/N=C/c1ccccc1 | 16.4% (active)
43 | Cc1cccc(-c2c(NC(=O)c3ccco3)oc3ccc(Cl)cc3c2=O)c1 | 3.25%
44 | COc1cc(NC(=O)CSc2ccc(-c3cccnc3)nn2)cc(OC)c1 | -0.99%
45 | CCOC(=O)C1CCN(Cc2c(C(=O)N3CCOCC3)nc3c(C)cccn23)CC1 | 13.2%
46 | CCOC(=O)CSc1nc2ccc(C)cc2[nH]1 | 1.44%
47 | O=C(O)CSc1c2c(nc3cc(C(=O)Nc4cccc(C(F)(F)F)c4)ccc13)CCCC2 | -0.05%
48 | COc1ccccc1-c1cnn2c(N3CCOCC3)cc(C)nc12 | 3.53%
49 | O=C1c2ccccc2C(Nc2ccc3c(c2)OCCO3)N1Cc1ccco1 (stereo not given) | 16.6% (active)
50 | COc1ccc(C2NC(=S)NC3=C2CCc2ccccc23)cc1OC (stereo not given) | -4.91%
51 | COCCCNC(=O)CNC(=O)c1nn(-c2ccc(OC)cc2)c(=O)c2ccccc12 | -1.14%
52 | Cc1ccc(S(=O)(=O)NCC(=O)N2CCOCCOCCOCCOCC2)cc1 | -3.1%
53 | O=C(CCCc1ccccc1)NCc1ccccc1 | -2.48%
54 | C=C(C)COc1ccc(-c2ncncc2-c2ccc(OC)cc2)c(O)c1 | 3.58%
55 | COC(=O)c1sc(NC(=S)NC(=O)c2ccc(C)cc2)nc1C | 1.68%
56 | Cc1ccc(C(=O)NN(CCC#N)C2=NS(=O)(=O)c3ccccc32)cc1 | -2.85%
57 | COc1ccccc1NC(=O)CN(c1ccccc1OC)S(=O)(=O)c1ccccc1 | 0.43%
58 | COc1ccc2c(c1)C(NS(=O)(=O)OCC(Cl)(Cl)Cl)CCC2 (stereo not given) | -3.42%
59 | CCOC(=O)N1CCC(NC(=O)CCc2ccccc2)CC1 | 2.73%
60 | c1ccc(-c2ccc3c(c2)NC(C2Nc4cc(-c5ccccc5)ccc4O2)O3)cc1 (stereo not given) | 52.5% (active)
